Results reported in PubChem BioAssay (NCATS).
Inconclusive results are not listed. Where a call stands in place of a potency, no number is given. Calls of active or inactive are those of the source. Calls follow the shape of the dose curve; as a rule, active = well fitted inhibition curve with a large enough effect; inconclusive = small, poorly fitted or top-dose-only effect; inactive = no such curve, though single readings can be large or run the other way.
Potency is read from the fitted curve at half-maximal effect.

Assay: NS1 protein of Zika virus - qHTS assay to identify small molecule inhibitors in human HEK 293 cells (AID 1347053); also: nearly all actives have a fitted effect of over 55% in size
Details: HEK293 ZIKV MR766 infection, NS1 TR-FRET, 24 h; series mostly up to 46.1 µM
Text: National Center for Advancing Translational Sciences [NCATS]
Johns Hopkins University School of Medicine
The non-structural 1 (NS1) protein of zika virus is known to associate with the viral replication complex. This cell-based TR-FRET ZIKV NS-1 assay measures the increased NS-1 protein in human HEK 293 cells after a 24-hour Zika virus infection by a TR-FRET assay readout. A decrease in the Time-resolved fluorescence energy transfer (TR-FRET) signal in this assay by small molecule treatment indicates an inhibitory effect of the small molecule on the expression of Zika virus NS1 correlating with Zika virus replication.
HEK 293 cells were cultured in EMEM (ATCC, Cat. # 30-2003) medium with 10% fetal bovine serum (GE healthcare Life Sciences, Cat. # SH30071.03), and 1% Pen/Strep (Gibco, Cat. # 15140-122). Cells were seeded in the assay plate and incubated at 37 C with 5% CO2 for 20 hours. Compounds were added to cells and incubated for one hour before addition of ZIKV MR766 strain solution to cells (MOI = 0.5). After an incubation at 37 C for 24 hours, the reagent mixture of TR-FRET ZIKV NS1 assay using two anti-ZIKV NS1 antibodies was added to assay plates. The TR-FRET signals in assay plates were measured using an Envision plate reader (PerkinElmer). Data were normalized by using the cell-containing wells without ZIKV as a negative control (0% NS-1) and wells containing ZIKV infected cells as a positive control (100% NS-1 level).
In the case of `C[C@@H]1C[C@H]2[C@@H]3CCC4=CC(=O)C=C[C@]4(C)[C@@]3(F)[C@@H](O)C[C@]2(C)[C@@]1(O)C(=O)CO`, the Potency is reported as “inactive”. In the case of `CCC[C@H](Nc1nc(-c2ccc(NC(=O)NCC)c(OC)c2)ncc1C)c1cccnc1`, the Potency is reported as 0.0093 µM (active). With `CC[C@H](C=C[C@@H](C)[C@H]1CC[C@H]2[C@@H]3CC=C4C[C@@H](O)CC[C@]4(C)[C@@H]3CC[C@]12C)C(C)C` the Potency was “inactive”. With `Cc1ccc(NC(=O)c2cccc(N(C)C)c2)cc1NC(=O)c1ccc(O)cc1` the Potency was “inactive”. For `O=C1NC(=O)C(=Cc2ccc(-c3ccc(F)cc3O)o2)S1`, the Potency was “inactive”. In the case of `CN[C@H]1[C@@H](O[C@@H]2[C@H](O[C@@H]3[C@@H](O)[C@@H](O)[C@@H](N=C(N)N)[C@@H](O)[C@@H]3N=C(N)N)O[C@H](C)[C@@]2(O)C=O)O[C@@H](CO)[C@@H](O)[C@H]1O`, the Potency is reported as “inactive”. For `OC[C@H]1O[C@@H](Oc2ccc(O)cc2)[C@H](O)[C@@H](O)[C@H]1O`, the Potency was “inactive”. With `Cc1cn([C@@H]2C[C@@H](O)[C@H](CO)O2)c(=O)[nH]c1=O` the Potency was “inactive”. With `C[C@H](c1ccc(F)cc1CCCC(=O)O)N(c1cc(F)ccc1F)S(=O)(=O)c1ccc(Cl)cc1` the Potency was “inactive”. In the case of `CNC(=O)c1c(-c2ccc(F)cc2)oc2cc(N(CCO)S(C)(=O)=O)c(C3CC3)cc12`, the Potency is reported as “inactive”. With `OC[C@H]1O[C@@H](OCCc2ccc(O)cc2)[C@H](O)[C@@H](O)[C@H]1O` the Potency was “inactive”. For `CN(C)c1ccccc1CN1CCCN(Cc2ccccc2N(C)C)C1c1ccncc1`, the Potency was 11.8 µM (active). In the case of `O=c1cc(-c2ccc(O)c(O)c2)oc2cc(O)cc(O)c12`, the Potency is reported as “inactive”. For `CC(C)n1c(C=C[C@H](O)C[C@H](O)CC(=O)O)c(-c2ccc(F)cc2)c2ccccc21`, the Potency was “inactive”. For `CN1[C@H]2CC[C@H]1CC(OC(=O)c1c[nH]c3ccccc13)C2` (stereo not given in full), the Potency was “inactive”. In the case of `CCN(CCO)CCCOc1ccc2c(Nc3cc(CC(=O)Nc4cccc(F)c4)[nH]n3)ncnc2c1`, the Potency is reported as “inactive”. In the case of `O=C(NC[C@H](O)CO)c1ccncc1Nc1ccc(I)cc1F`, the Potency is reported as “inactive”. In the case of `CN1C(=O)C(Cc2c[nH]c3ccccc23)NC1=S` (stereo not given), the Potency is reported as “inactive”. For `C[C@]12C=CC(=O)C=C1CC[C@@H]1[C@@H]2[C@@H](O)C[C@@]2(C)[C@@H]1CC[C@]2(O)C(=O)CO`, the Potency was “inactive”. In the case of `O=C(O)C1=NC(C(=O)O)CC(C=CN2c3cc(O)c(OC4OC(CO)C(O)C(O)C4O)cc3CC2C(=O)O)=C1` (stereo not given), the Potency is reported as “inactive”. In the case of `COc1ccc(CCC(=O)Nc2nc3ccc(Cl)cc3s2)cc1OC`, the Potency is reported as “inactive”. For `Oc1ccc(C=Cc2cc(O)cc(O)c2)cc1`, the Potency was “inactive”. With `CCNC(=O)CCCC=CC[C@@H]1[C@H](C=CC(O)CCc2ccccc2)[C@@H](O)C[C@@H]1O` (stereo not given in full) the Potency was “inactive”. For `CCN(CC)CCCCNc1nc2cc(Cl)c(Cl)cc2nc1-c1ccc(-c2cccs2)s1`, the Potency was “inactive”. With `Cc1cnc(-c2cc(N3CCN(C(=O)CCS(C)(=O)=O)CC3)ncc2Cl)c(C)c1` the Potency was “inactive”. With `CON(C)C(=O)N1N=C(c2cc(F)ccc2F)S[C@]1(CCCN)c1ccccc1` the Potency was 14.8 µM (active). With `CN(C)CCN(Cc1ccc(Cl)cc1)c1ccccn1` the Potency was “inactive”. For `CS(=O)(=O)c1ccc(C2=C(c3ccccc3)C(=O)OC2)cc1`, the Potency was “inactive”. With `Cn1c(=O)c(-c2c(Cl)cccc2Cl)cc2cnc(Nc3cccc(C(=O)O)c3)nc21` the Potency was “inactive”. For `CCNC(=O)[C@H]1O[C@@H](n2cnc3c(N)nc(NCCc4ccc(CCC(=O)O)cc4)nc32)[C@H](O)[C@H]1O`, the Potency was “inactive”. For `N#Cc1c(N(CC(=O)O)CC(=O)O)sc(C(=O)O)c1CC(=O)O`, the Potency was “inactive”. With `CC1CNc2c(cccc2S(=O)(=O)N[C@@H](CCCN=C(N)N)C(=O)N2CC[C@@H](C)C[C@@H]2C(=O)O)C1` (stereo not given in full) the Potency was “inactive”. In the case of `O=C1CCCC(=O)C1C(=O)c1ccc(C(F)(F)F)cc1[N+](=O)[O-]`, the Potency is reported as “inactive”. With `CC(=O)OCC(=O)[C@@]1(O)CC[C@H]2[C@@H]3CCC4=CC(=O)C=C[C@]4(C)[C@@H]3[C@@H](O)C[C@@]21C` the Potency was “inactive”. For `CC(O)=C(C#N)C(=O)Nc1ccc(C(F)(F)F)cc1`, the Potency was 13.2 µM (active). For `CC[C@H](CC#N)OC(=O)N[C@@H](C)c1cccc(NC(=O)Nc2ccc(-c3cnco3)c(OC)c2)c1`, the Potency was 0.235 µM (active). In the case of `CN1CCN2c3ncccc3Cc3ccccc3C2C1` (stereo not given), the Potency is reported as “inactive”. For `Cc1ccccc1C(=O)c1ccc(Nc2ccc(Br)cc2N)cc1Cl`, the Potency was 9.35 µM (active). In the case of `O=C(CO)N1CCC(c2[nH]nc(-c3ccc(Cl)cc3)c2-c2ccncn2)CC1`, the Potency is reported as “inactive”. In the case of `Fc1ccc(CNc2ncnc3ccc(F)cc23)cc1`, the Potency is reported as “inactive”.
